Laboratory results reported in PubChem BioAssay.
Active and inactive are the calls of the source.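 The calls were made as follows, unless noted: active = NADPH fluorescence slope more negative than the mean of all samples by about 3 SD, 99.7% confidence; inactive = the rest.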

Legend:
[1] = inhibitors of TNFa-induced NFkB p65 translocation, primary screen, imaging, HUVEC, MLSMR starter and 10KST1 sets (AID 438;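 active = inhibition above 20% together with a positive visual image hit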;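 also: compound added about 3h40 before a 20 min TNFalpha stimulation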;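 as to inhibition: signal is the nuclear over cytoplasmic p65 intensity ratio per well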); details: HUVEC TNFa-induced p65 nuclear translocation; cell count: measured here: nuclei count (cytotoxicity indicator), at 2.08 µM; inhibition: at 2 µM, stronger effect = higher value, 0% TNFa-plus-vehicle, 100% no-TNFa wells
[2] = inhibitors of mutant huntingtin aggregation, primary screen, imaging, exon1htt(103Q)mCFP cells, high-content imaging (AID 483;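 active = visual image review flags a hit and inhibition of aggregation exceeds 20%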;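 also: compound exposure lasted 3 days before fixation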;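 as to nuclei count: percent of the per-plate median nuclei count of sample wells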); details: exon1htt(103Q)mCFP cell line, aggregate imaging, at 2 µM; inhibition of aggregation: stronger effect = higher value; nuclei count: measured here: cell count, toxicity
[3] = inhibitors of E-selectin induction by TNFa, primary screen, imaging, HUVEC, immunofluorescence, MLSMR starter and 10KST1 sets (AID 487;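 active = visually confirmed hit in the image check and inhibition above 20%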;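 as to inhibition: signal is fraction of cell area covered by stained E-selectin grains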;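 as to nuclei count: 100% = median nuclei count of all wells on the same plate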); details: HUVEC TNFalpha-induced E-selectin immunofluorescence imaging, at 2 µM; inhibition: stronger effect = higher value; nuclei count: measured here: cell number, toxicity
[4] = biological target: Voltage-gated potassium channel subunit beta-2 (Rattus norvegicus) (UniProt P62483); test: KvBeta enzyme negative modulators, primary screen, biochemical, NADPH fluorescence (AID 622;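 active = fluorescence slope higher than the sample average by over 3 SD, cut at about -0.22 in these data, passing the limit was not always enough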;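 also: slope of raw intensity against log time taken from 70 to 1610 s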); details: recombinant KvBeta, 4-cyanobenzaldehyde reduction, at 10 µM, stronger effect = higher value
Sequence of Voltage-gated potassium channel subunit beta-2 (Rattus norvegicus) (P62483 whole entry, looked up): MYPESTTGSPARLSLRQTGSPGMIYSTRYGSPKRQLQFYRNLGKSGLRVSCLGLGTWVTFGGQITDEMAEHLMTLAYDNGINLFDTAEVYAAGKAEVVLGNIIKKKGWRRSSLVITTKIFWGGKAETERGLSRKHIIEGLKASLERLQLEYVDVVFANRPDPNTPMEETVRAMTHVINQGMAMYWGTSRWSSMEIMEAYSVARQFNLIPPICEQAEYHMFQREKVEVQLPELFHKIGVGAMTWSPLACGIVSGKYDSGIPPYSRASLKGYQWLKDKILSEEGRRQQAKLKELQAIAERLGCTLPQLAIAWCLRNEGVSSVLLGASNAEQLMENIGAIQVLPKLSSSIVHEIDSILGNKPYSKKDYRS

[5] = biological target: Voltage-gated potassium channel subunit beta-2 (Rattus norvegicus) (UniProt P62483); test: KvBeta positive modulators, primary screen, biochemical, NADPH fluorescence (AID 623); details: Recombinant KvBeta, NADPH fluorescence decrease slope, 10 min; at 10 µM; stronger effect = lower value;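 also: fluorescence intensity change per second fitted from 20 to 320 s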
[6] = biological target: Alpha-2C adrenergic receptor (Homo sapiens) (UniProt P18825); test: modulators of alpha2C/GIRK thallium flux, primary screen, cell-based, HEK293 alpha2C/GIRK1/2 (AID 624;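 active = fluorescence slope after compound addition differing from the mean of all screened samples at 99.7% confidence, in either direction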;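 also: slope of fluorescence ratio to pre-addition baseline per second over 15 to 24 s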); details: thallium flux BTC fluorescence, at 10 µM, actives lie on both sides
Sequence of Alpha-2C adrenergic receptor (Homo sapiens) (P18825 whole entry, looked up): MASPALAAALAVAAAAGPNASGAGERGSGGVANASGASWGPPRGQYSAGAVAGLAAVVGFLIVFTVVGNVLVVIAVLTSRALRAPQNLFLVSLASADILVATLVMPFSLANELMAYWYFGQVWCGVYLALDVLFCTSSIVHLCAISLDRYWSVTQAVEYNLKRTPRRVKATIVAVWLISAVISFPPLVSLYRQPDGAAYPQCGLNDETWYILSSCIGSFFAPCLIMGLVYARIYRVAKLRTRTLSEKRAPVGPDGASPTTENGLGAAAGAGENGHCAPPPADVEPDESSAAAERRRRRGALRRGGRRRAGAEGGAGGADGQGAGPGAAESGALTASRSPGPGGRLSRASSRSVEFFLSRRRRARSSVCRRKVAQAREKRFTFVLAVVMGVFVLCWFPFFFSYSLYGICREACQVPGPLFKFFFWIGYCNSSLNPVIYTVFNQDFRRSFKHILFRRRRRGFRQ

[7] = inhibitors of Sendai virus-induced IRF3 signaling, primary screen, TLR/RLR signaling modifier project, cell-based, Sendai virus stimulus, luciferase, 10K MLSCN set (AID 602276;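 active = inhibition at or above 50% at 10 µM; inactive = inhibition below 50%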;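 also: firefly luciferase from ISG56 promoter only with Renilla not read in this screen; 0% = Sendai virus plus DMSO and 100% = medium plus DMSO without virus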); details: HEK293 RL24 IRF3 luciferase reporter, at 10 µM, stronger effect = higher value
[8] = inhibitors of poly I:C-induced TLR3 signaling, primary screen, cell-based, poly I:C stimulus, luciferase, 10K MLSCN set (AID 602277;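 active = inhibition of the reporter signal at or above 50%; inactive = inhibition below 50%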); details: HEK293-TLR3 RL24 IRF3 luciferase reporter, at 10 µM, stronger effect = higher value

SMILES	cell count [1]	inhibition [1]	inhibition of aggregation [2]	nuclei count [2] [%]	inhibition [3]	nuclei count [3] [%]	fluorescence slope [4]	NADPH fluorescence slope [5]	slope [6]	inhibition [7]	inhibition [8]
CCOC(=O)C1CCN(c2c(NCCN3CCN(c4ccccc4)CC3)c(=O)c2=O)CC1	533	7.8% (inactive)	7.2% (inactive)	96.5	-115% (inactive)	95.9	-0.6 (inactive)	-1.7e-05 (inactive)	0.00543 (inactive)	1.01% (inactive)	28.4% (inactive)
COc1ccc2nc3oc(C(=O)N4CCCCC4)cc3cc2c1	194	1.8% (inactive)	-10.4% (inactive)	105	-13.7% (inactive)	112	-0.0908 (inactive)	-2.5e-05 (inactive)	0.00338 (inactive)	-36.8% (inactive)	-132% (inactive)
Cc1ccc2[nH]c3c(c2c1)CCc1cn[nH]c1-3	410	5.1% (inactive)	-4.7% (inactive)	71.7	27.4% (inactive)	105	-0.481 (inactive)	-1.8e-05 (inactive)	0.00393 (inactive)	-22.4% (inactive)	-73.4% (inactive)
CCOC(=O)N1CCN(c2c(NCCCOC(C)C)c(=O)c2=O)CC1	642	-1.6% (inactive)	-10.2% (inactive)	109	27.9% (inactive)	122	-0.513 (inactive)	-2.4e-05 (inactive)	0.00694 (inactive)	7.84% (inactive)	16% (inactive)
O=C(/C=N/O)NCc1ccncc1	420	1.2% (inactive)	0.7% (inactive)	98.3	28.2% (inactive)	88	-0.606 (inactive)	-2.2e-05 (inactive)	0.00648 (inactive)	8.28% (inactive)	11.3% (inactive)
O=C(CSc1ncccn1)NCc1ccccc1	362	2.5% (inactive)	12.3% (inactive)	103	36.4% (inactive)	120	-0.531 (inactive)	3.2e-05 (inactive)	0.00529 (inactive)	-29.7% (inactive)	-47.8% (inactive)
Cc1cccc(-c2nc(CN3CCCC(C(=O)NC4CCCC4)C3)c(C)o2)c1 (stereo not given)	333	-0.4% (inactive)	-3.8% (inactive)	111	-15.2% (inactive)	103	-0.514 (inactive)	-5.9e-06 (inactive)	0.00415 (inactive)	20.6% (inactive)	16.3% (inactive)
COC(=O)CSc1nc2nc(C)cc(C)n2n1	722	-4.5% (inactive)	0.1% (inactive)	98.6	-33.5% (inactive)	108	-0.552 (inactive)	-1.8e-05 (inactive)	0.00719 (inactive)	11.7% (inactive)	28.1% (inactive)
CCCCOCCCNC(=O)c1cccs1	471	4.5% (inactive)	-4.3% (inactive)	103	-392% (inactive)	139	-0.443 (inactive)	-2.3e-05 (inactive)	0.00349 (inactive)	5.11% (inactive)	25.1% (inactive)
Cc1csc2ncc(C(=O)N3CCc4ccccc43)c(=O)n12	601	5.3% (inactive)	-17% (inactive)	104	10% (inactive)	110	-0.551 (inactive)	-4.3e-05 (inactive)	0.00571 (inactive)	11.1% (inactive)	39.2% (inactive)
CCN(CC)CCn1c(=N)n(CCO)c2ccccc21	592	0.2% (inactive)	19.1% (inactive)	95.6	-30.1% (inactive)	91.5	-0.376 (inactive)	1.5e-05 (inactive)	0.00357 (inactive)	7.52% (inactive)	39.8% (inactive)
CC1(C)OC(=O)C(=CNC(CCC(N)=O)C(=O)O)C(=O)O1 (stereo not given)	679	3.6% (inactive)	0.3% (inactive)	117	-16.8% (inactive)	108	-0.611 (inactive)	-9.2e-07 (inactive)	0.00611 (inactive)	-19% (inactive)	-5.5% (inactive)
CS(=O)(=O)N1CCC(C(=O)NCCC2=CCCCC2)CC1	427	4.2% (inactive)	8% (inactive)	100	-89.9% (inactive)	106	-0.382 (inactive)	-2.9e-05 (inactive)	0.00662 (inactive)	12.6% (inactive)	8.24% (inactive)
CN1CCN(CC#CCC(O)(c2ccccc2)C2CCCC2)CC1 (stereo not given)	415	2.2% (inactive)	-1.8% (inactive)	99.7	-21.3% (inactive)	118	-0.428 (inactive)	-4.8e-05 (inactive)	0.00551 (inactive)	7.06% (inactive)	4.71% (inactive)
CCOC(=O)c1ccc(N2C(=O)CC(N(C)CCc3ccc(OC)c(OC)c3)C2=O)cc1 (stereo not given)	451	-7.1% (inactive)	2.9% (inactive)	94.2	-20.7% (inactive)	117	-0.431 (inactive)	3.6e-05 (inactive)	0.00246 (inactive)	-7.6% (inactive)	25.6% (inactive)
